We go through 40 molecules from PubChem BioAssay (NCI).

About 83,000 compounds went through this panel and 20% of them were active in at least one assay; those are over-represented in the sample as a whole.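 For each line, cells grew in 96-well plates with the test compound present at a single concentration for 48 hours.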 A number with no mark means an inactive call. The source made the active and inactive calls.

The assay has as its system SK-MEL-2 melanoma. The assay is described as follows: NCI-60 one-dose screen, 48 h (100 = growth as untreated, 0 = no growth, -100 = all killed). Conditions: 10 µM unless noted. On the procedure: Growth inhibition of the SK-MEL-2 human tumor cell line is measured as a screen for anti-cancer activity. Cells are grown in 96 well plates and exposed to the test compound for 48 hours. Compounds are tested at a single concentration, which is 10^-5 M for most compounds. The reported endpoint is percent growth (GI% or GIPRCNT), where numbers from 0 - 100% represent growth inhibition, and numbers from -100% - 0 represent cell death. For example, a value of 40 represents 60% growth inhibition. A value of 0 means no net growth occurred over the course of the experiment. A value of -40 indicates 40% of cells at the beginning of the experiment died by the end of the experiment. A value of -100 means all cells are dead at the end of the experiment.
NCI-60 Human Tumor Cell Lines Screen was performed using the standard one-dose NCI protocol, which is described in more detail at https://dtp.cancer.gov/discovery_development/nci-60/default.htm.
Compounds with GIPRCNT values below 10 were considered active. Activity score was based on GIPRCNT using the following formula: […]
Score is 0 for GIPRCNT values of 100 or above, 50 for GIPRCNT values of 0, and 100 for GIPRCNT values of -100.
In the case of `Oc1c(O)c(Cl)c(Cl)c(Cl)c1Cl`, the growth was 39.1%.

In the case of `COc1cc(/C=C/[N+](=O)[O-])cc(OC)c1`, the growth is 59.6%.

As to `O[C@H](CN1CC1)[C@@H](O)CN1CC1`, the growth was 87%.

Turning to `COC(=O)[C@@H](NC(=O)c1cn(CCC2CCCCC2)c2ccccc12)C(C)(C)C`, the growth is 78.1%.

In the case of `CC1=C(CN)C2=C(C)C3(CC3)[C@@](C)(O)C(=O)C2=C1`, the growth was 98.5%.

As to `Clc1ccc(N2COOC3(OOC2)C2CC4CC(C2)CC3C4)cc1`, the growth was 87.4%.

For the molecule `COC(=O)[C@@H](C)C[C@H](Cc1ccccc1)NC(=O)c1csc([C@@H](C[C@H](C(C)C)N(C)C(=O)[C@@H](NC(=O)[C@H]2CCCCN2C)c2ccc(F)cc2)OC(C)=O)n1`, the growth is 30.2%.

For `CC(C)OC(=O)[C@H](C)NP(=O)(Oc1ccccc1)C1CCCN(O)C1=O` (stereo not given in full), the growth was 94.1%.

As for `NC(N)=N/N=C\c1c[nH]c2ccc(Br)cc12`, the growth was 99.9%.

On to `COc1cc(C=C2c3ccccc3C(=O)c3ccccc32)ccc1OCCCCOc1cc2c(cc1OC)C(=O)N1CCCC1C=N2` (stereo not given), for which the growth is -79.6% (active).

With `COC(=O)[C@]12CCC(C)(C)C[C@H]1[C@H]1C(=O)C[C@@H]3[C@@]4(C)C[C@@]5(CC(C)(C)[C@@H]4CC[C@@]3(C)[C@]1(C)CC2)OO[C@@](C)(C(F)(F)F)O5`, the growth was 92.3%.

On to `O=[N+]([O-])c1cc([N+](=O)[O-])c(Cl)cc1Cl`, for which the growth was -43% (active).

Regarding `O=C1N[C@@H]2[C@@H](O)[C@@H](O)[C@H](O)C[C@H]2c2cc3c(c(O)c21)OCO3`, the growth was -63.6% (active).

`CCCCCC1(CCBr)C(=O)NC(=O)NC1=O`: the growth was 105%.

As for `CCC(O)(CN)c1ccccc1` (stereo not given), the growth was 97.7%.

As for `Cc1cc(N(CCCl)CCCl)ccc1C=Nc1ccc(-c2csc(Cc3ccccc3)n2)cc1`, the growth is 109%.

Turning to `COC(=O)[C@H](Cc1ccccc1)NNC(=O)c1csc([C@@H](C[C@H](C(C)C)N(C)C(=O)[C@@H](NC(=O)[C@H]2CCCCN2C)C2CC2)OC(C)=O)n1`, the growth was 30.6%.

Consider `COc1ccc(/C=C\c2cc(OC)c(OC)c(OC)c2)cc1OCC(=O)Nc1nc2ccc(C(F)(F)F)cc2s1`, for which the growth is -2.78% (active).

As to `COc1ccc(NC([Se])=NC23CC4CC(CC(C4)C2)C3)cc1`, the growth was -8.11% (active).

Consider `COP(=O)(OC)C(O)c1ccc(Cl)cc1` (stereo not given), for which the growth is 109%.

Turning to `O=C1CN=C(c2ccc(Cl)cc2)c2sccc2N1`, the growth is 107%.

As to `CN[C@]1(c2ccccc2Cl)CCCC[C@H]1NCCCN1CCN(C)CC1`, the growth was 103%.

In the case of `COc1ccc(C(=O)c2cc(OC)c(OC)c(OC)c2)cc1OC(C)=O`, the growth was 47.8%.

Consider `CCCC[C@H](NC(=O)[C@H]1CCCCN1C)C(=O)N(C)[C@H](C[C@@H](OC(C)=O)c1nc(C(=O)N[C@@H](Cc2ccccc2)C[C@H](C)C(=O)OCC)cs1)C(C)C`, for which the growth is 11.8%.

With `C/C=C(\C)C(=O)O[C@@H]1C(O)[C@H]2OC(COC(=O)CCC(=O)CCCCCC[C@H](CCCCC)O[C@@H]3OC(C)[C@H](OC(C)=O)C(O)[C@H]3O2)[C@H]1OC(=O)/C=C/c1ccccc1` (stereo not given in full), the growth is -1.53% (active).

For the molecule `COC(=O)C1CCC(NC(=O)c2csc([C@@H](C[C@H](C(C)C)N(C)C(=O)[C@@H](NC(=O)[C@H]3CCCCN3C)C(C)C)OC(C)=O)n2)CC1` (stereo not given in full), the growth was 28.6%.

For the molecule `O=C(CC1(O)C(=O)Nc2ccccc21)c1ccc(C(=O)NCC2CCC3(CC2)OOC2(CCCCC2)OO3)cc1` (stereo not given), the growth was 70.7%.

With `O=Cc1cn(Cc2ccc(Cl)cc2)c2ccccc12`, the growth was 82.7%.

With `N#CC1(c2ccccc2)CCN(Cc2ccccc2)CC1`, the growth is 99.6%.

For `O=C(CC1(O)C(=O)Nc2ccc(Cl)cc21)c1ccc(C(=O)NCC2CCC3(CC2)OOC2(CCCCC2)OO3)cc1` (stereo not given), the growth is 12.7%.

On to `Clc1cc(N2CC2)nc(N2CC2)n1`, for which the growth is 91%.

On to `COc1ccc(/C=C\c2cc(OC)c(OC)c(OC)c2)c(NS(=O)(=O)c2ccc(Cl)cc2)c1O`, for which the growth is 0.0535% (active).

Turning to `CC(=O)[O][Hg][O]C(C)=O`, the growth is 90.3%.

Take `CCC(CC)CC1(C)CC2(C)CCOC2OO1` (stereo not given): the growth is 94.9%.

Consider `COc1cc([C@@H]2c3cc4c(cc3[C@H](OC(C)=O)[C@H]3COC(=O)[C@@H]23)OCO4)cc(OC)c1OC`, for which the growth was 40.2%.

As for `CC[C@H](C)[C@H](NC(=O)[C@H]1CCCCN1C)C(=O)N(C)[C@H](C[C@@H](OC(C)=O)c1cccc(C(=O)N[C@@H](Cc2ccccc2)C[C@H](C)C(=O)O)n1)C(C)C`, the growth is 36.3%.

Turning to `CCCOC(=O)N[C@H]1CCc2c(Br)c(OC)c(OC)c(OC)c2-c2ccc(SC)c(=O)cc21`, the growth is 34.2%.

For the molecule `COc1cc(/C=C\c2cc(OC)c(OC)c(OC)c2)cc(NS(=O)(=O)c2cccc(Cl)c2)c1OC`, the growth is 23.5%.

Regarding `COc1ccc(C2=N[C@@H](Cc3ccccc3)C(=O)Nc3ccsc32)cc1`, the growth was -4.24% (active).

Regarding `COC(=O)C12CC(NC(=O)c3csc([C@@H](C[C@H](C(C)C)N(C)C(=O)[C@@H](NC(=O)[C@H]4CCCCN4C)C4CC4)OC(C)=O)n3)(C1)C2`, the growth is 34.7%.
